Source: PubChem BioAssay
Most compounds without a hit are left out; they make up all but 12% or so of the library.
PLK1 PBD inh – PLK1 (human) polo-box domain binding inhibition; P53350; Plk1 PBD binding of FITC phosphopeptide, fluorescence polarization; Potency, µM, without a hit: max response, negative = inhibition, actives largely listed as inhibitors; 2.8% of 360,000 active; AID 720504; note: series mostly up to about 57 µM; % is set by controls: 0 for no effect and ±100 for the full control effect; nearly all actives have a fitted effect of over 65% in size
Target sequence (P53350 whole entry, looked up, the tested form may be a part): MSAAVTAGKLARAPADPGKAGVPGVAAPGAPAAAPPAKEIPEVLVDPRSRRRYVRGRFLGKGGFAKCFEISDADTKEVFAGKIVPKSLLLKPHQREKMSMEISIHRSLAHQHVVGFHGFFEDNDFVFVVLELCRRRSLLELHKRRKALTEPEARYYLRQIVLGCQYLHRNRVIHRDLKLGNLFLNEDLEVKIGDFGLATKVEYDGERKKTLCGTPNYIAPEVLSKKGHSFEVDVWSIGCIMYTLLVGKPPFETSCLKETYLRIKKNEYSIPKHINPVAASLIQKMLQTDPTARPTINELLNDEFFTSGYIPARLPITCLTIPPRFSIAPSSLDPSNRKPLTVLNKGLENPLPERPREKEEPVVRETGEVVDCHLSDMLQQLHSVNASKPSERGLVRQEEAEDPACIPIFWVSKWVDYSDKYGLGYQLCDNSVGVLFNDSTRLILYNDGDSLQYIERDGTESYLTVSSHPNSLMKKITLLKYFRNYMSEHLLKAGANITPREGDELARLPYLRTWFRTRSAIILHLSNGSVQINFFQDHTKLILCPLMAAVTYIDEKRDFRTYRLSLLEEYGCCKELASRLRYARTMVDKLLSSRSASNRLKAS
Sfp inh – inhibitors of Bacillus subtilis Sfp phosphopantetheinyl transferase; Biochemical Sfp PPTase activity, qHTS; 3.5% of 310,000 active; AID 1490; Q9F4F7; Potency, µM, without a hit: largest response in the series, negative = inhibition, hits mostly inhibitors;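 note: the enzyme is Sfp with the accession as filed and its product quenches rhodamine fluorescence; 0% = enzyme reaction without inhibitor and -100% = no enzyme wells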
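With Hepes-Na pH 7.6 buffer containing 10 mM MgCl2, Sfp (15 nM) modified BHQ-2-YbbR (12.5 uM) using rhodamine-CoA (5 uM). Two reads 30 minutes apart at 525/598 nm yielded each well's rate.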
JMJD2A Tudor inh – JMJD2A Tudor domain (human) inhibition | O75164 | AlphaScreen JMJD2A-Tudor / H3K4me3 peptide binding | Potency, µM (doses to about 114 µM), without a hit: at the top dose activity change, negative = inhibition, usual class: inhibitors | 4.4% of 390,000 active; note: % is set by controls: 0 for no effect and ±100 for the full control effect; nearly all actives have a fitted effect of over 50% in size
HP1b binding inh – blocks HP1-beta chromodomain binding to methylated histone tails. P83916. AID 540317. Potency, µM (highest dose often 114 µM), without a hit: at the highest dose activity change, negative = inhibition, usual class: inhibitors. AlphaScreen HP1-beta / biotin-H3K9me3 peptide binding. 0.56% of 390,000 active; note: nearly all actives have a fitted effect of over 70% in size
Target sequence (P83916 whole entry, looked up): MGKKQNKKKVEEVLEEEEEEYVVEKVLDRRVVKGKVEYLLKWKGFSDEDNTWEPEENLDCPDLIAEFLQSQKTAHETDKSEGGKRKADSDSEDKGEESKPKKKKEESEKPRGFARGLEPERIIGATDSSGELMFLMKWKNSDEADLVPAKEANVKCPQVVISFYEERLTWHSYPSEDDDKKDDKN
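AlphaScreen: HP1-beta (50 nM) preformed 30 min with biotin-H3(1-18)K9me3 peptide (50 nM) in PBS pH 7.4, 0.01% Tween-20. Compound added for 30 min at RT, then streptavidin donor/nickel chelate acceptor beads (10 ug/mL) for 30 min.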
G9a block – inhibitors of human histone lysine methyltransferase G9a; Q96KQ7; G9a H3K9 monomethylation, AlphaScreen, 2 h; Potency, µM (doses to about 102 µM), for the others: at the highest dose activity, negative = inhibition, most hits filed as inhibitors; 8.8% of 350,000 active; AID 504332; note: % is set by controls: 0 for no effect and ±100 for the full control effect; nearly all actives have a fitted effect of over 75% in size
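G9a (20 nM) preincubated 15 min RT with compounds, then 500 nM biotinylated H3K9 peptide and 20 uM SAM added; 2 h RT reaction. Monomethyl-H3K9 product detected by AlphaScreen with anti-H3K9me1 antibody, streptavidin donor and anti-rabbit IgG acceptor beads.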
BAZ2B inh – BAZ2B (human) inhibition. AlphaScreen BAZ2B-H3K14Ac peptide displacement. AID 504333. 4.4% of 360,000 active. Potency, µM (doses to about 114 µM), for the others: at the highest dose activity change, negative = inhibition, actives largely listed as inhibitors. Q9UIF8; note: % is set by controls: 0 for no effect and ±100 for the full control effect; nearly all actives have a fitted effect of over 60% in size
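AlphaScreen displacement of biotin-H3(5-23)K14Ac peptide (50 nM final) from BAZ2B (50 nM final) in PBS pH 7.4, 0.01% Tween-20; complex preformed 30 min RT, then compounds (top 110 uM) 30 min RT, beads 20 min dark.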
* marks the source's active call; other numbers are inactive results; ? = inconclusive; . = no result given; [ ] = remark or other dose. Calls come from the whole dose curve; as a rule, active = well fitted curve in the direction sought with a large enough effect; inconclusive = small, poorly fitted or top-dose-only effect, or another doubt; inactive = no such curve, though single readings can be large; an effect the other way counts as inactive or inconclusive. Potency is the fitted concentration of half-maximal effect.

SMILES	PLK1 PBD inh	Sfp inh	JMJD2A Tudor inh	HP1b binding inh	G9a block	BAZ2B inh
[O-][n+]1c2c(c3c4non(O)c4ccc31)CCCC2	-21.2%	-6.3%	?	-16.0%	?	39.8µM*
Cc1cccc(C(=O)NC2CCN(C(=O)Nc3ccccc3C)CC2)c1	-11.3%	5.2%	0.7%	10.5%	-1.9%	3.5%
COc1ccc(NC(=O)c2oc3ccccc3c2NC(=O)c2cccc(F)c2)c(OC)c1	.	.	5.3%	31.9%	-0.9%[59 µM]	-22.7%
CCOC(=O)c1c(-c2ccccc2)oc2ccc(NS(=O)(=O)c3ccc(C(C)C)cc3)cc12	.	.	1.0%	32.6%	5.9%[59 µM]	1.3%
Cn1nnnc1SCCNC/C=C/c1ccccc1	-5.8%	-1.0%	-17.1%	22.4%	?	-15.4%
CC(C)C[C@@H]1NC(=O)[C@H](Cc2ccc(O)cc2)NC(=O)c2cc([N+](=O)[O-])cc(I)c2NCCC[C@@H](C(N)=O)NC1=O	-12.9%	-12.4%	-19.3%	21.9%	70.8µM*	?
O=C(CCN1C(=O)/C(=C/c2ccccc2Cl)SC1=S)Nc1ccccc1C(=O)O	23.8µM*	0.9%	?	-9.6%	25.1%[2.33 µM]	35.5µM*
CC(C)Oc1ccccc1OC1(C)CCN(Cc2ccc(OC(F)(F)F)cc2)C1 (centres undefined)	8.0%	.	.	.	.	.
O=C(/C=C/c1ccc(Cl)cc1)Nc1ccc(N2CCOCC2)cc1	23.8µM*	-1.5%	?	-17.7%	-3.4%[59 µM]	-10.6%
COc1ccc(C)cc1NC(=O)c1ccc2nc(Cc3ccccc3)oc2c1	.	.	2.9%	69.6%[57 µM]	9.1%[59 µM]	28.7%
CN1C(=S)SC(C)(NO)C1(C)C (centres undefined)	?	56.2µM*	22.4µM*	?	?	?
Cc1ccc(NC(=O)CNc2cc(S(=O)(=O)N3CCOCC3)ccc2NCC2CCCO2)cc1F (centres undefined)	-16.9%	13.0%	?	-18.5%	44.7µM*	?
COc1ccc(-c2c(C3C4C=CCC(C)C4C(=O)N3Cc3ccccc3)ccc3ccccc23)cc1 (centres undefined)	.	-1.8%	-31.7%	4.8%	.	.
O=C1C=C(c2n[nH]nc2-c2ccccc2)C[C@@H](c2ccc(F)cc2)C1	-11.9%	.	.	.	.	.
COC(=O)c1ccc2c(=O)n(CCCCCC(=O)N3CCN(c4cc(C)ccc4C)CC3)c(=O)[nH]c2c1	.	.	-27.3%	-1.6%	-14.7%[59 µM]	-15.6%
CCN1CCN(c2cc(=O)n(-c3cc(Cl)ccc3C)c(=O)[nH]2)CC1	-21.2%	-14.5%	-5.8%	16.7%	50.1µM*	-24.1%
COc1ccc(CCN(Cc2ccc(C(C)C)cc2)S(=O)(=O)c2ccc(S(=O)(=O)N(C)C)cc2)cc1OC	-3.1%	7.3%	-4.8%	13.6%	-9.6%[59 µM]	8.7%
Cc1nc(-n2nc(C)c(Cc3ccccc3Cl)c2C)sc1C(=O)Nc1ccccc1F	.	.	4.3%	45.1%	-12.5%[59 µM]	1.7%
CN1CCN(C(=O)CSc2nc(-c3cccs3)ccc2C#N)CC1	0.0%	?	?	16.5%	39.8µM*	0.7%
Cc1ccccc1N(CC(=O)N1CCN(c2ccccc2)CC1)S(C)(=O)=O	-21.3%	-5.3%	-17.9%	22.6%	50.1µM*	-3.7%
COc1ccc(C(=O)c2cn(CC(=O)Nc3cc(C)ccc3C)c3nc(C)ccc3c2=O)cc1	.	.	-22.7%	53.7%	1.4%[59 µM]	48.7%[57.1 µM]
O=C(NC(=S)NNC(=O)c1ccccc1O)c1ccccc1	-14.7%	10.2%	31.6µM*	5.5%	31.6µM*	?
O=C1c2cccnc2C(Nc2ccccc2Br)N1Cc1ccco1 (centres undefined)	-18.1%	56.2µM*	-20.3%	9.4%	50.1µM*	-13.1%
O=C(Nc1nc2c(s1)CCCC2)c1cc(-c2ccccc2)nc2ccccc12	-1.5%	-10.3%	-32.4%	-4.1%	12.6µM*	-33.1%
O=C(O)CCN1C(=O)/C(=C/c2cn(-c3ccccc3)nc2-c2cccs2)SC1=S	29.9µM*	20.7%	22.4µM*	?	-9.6%	-11.7%
SMILES	PLK1 PBD inh	Sfp inh	JMJD2A Tudor inh	HP1b binding inh	G9a block	BAZ2B inh
CC(C)N(C(=O)[C@H]1C[C@H](CC(=O)NC(C)(C)C)C(=O)N2CCc3c([nH]c4cc(-c5ccco5)ccc34)[C@]12C)C(C)C	21.2µM*	.	50.1µM*	?	.	.
Cc1ccc(C)c(NC(=O)CCC(=O)NNS(=O)(=O)c2ccc(Cl)cc2)c1	?	.	-1.7%	59.2%	?	4.2%
CC1(C(=O)NS(=O)(=O)c2ccc3c(c2)CCO3)CCN1C(=O)COc1ccc(Cl)cc1 (centres undefined)	-6.2%	.	.	.	.	.
OC(CNc1ccccc1)COc1ccc(OCC(O)CNc2ccccc2)cc1 (centres undefined)	-22.2%	2.9%	50.1µM*	-38.4%	?	50.1µM*
Cc1ccccc1OCC(=O)OCC(=O)Nc1ccc(Cl)cn1	-11.9%	.	-13.9%	30.6%	-3.7%[2.33 µM]	2.8%
O=C(NCCc1ccccc1)C(=O)NCC(c1cccnc1)N1CCN(c2ccccc2)CC1 (centres undefined)	.	.	-9.5%	18.8%	-5.7%[59 µM]	?
O=C(O)CN1C(=O)/C(=C\c2cccc(OCc3ccccc3F)c2)SC1=S	29.9µM*	9.8%	?	?	?	-31.6%
N[C@H](Cc1ccccc1)C(=O)O	.	-14.9%	.	.	33.5%[59 µM]	.
COC(=O)NC(c1ccccc1)[C@@]1(C(=O)OC)CCCC1=O (some centres undefined)	.	10.8%	.	.	.	.
COc1cc(NC(=O)COC(=O)CCOc2ccc(C)cc2)cc(OC)c1	4.1%	3.9%	-2.8%	44.0%	-1.4%	1.5%
COc1cccc(NC(=S)/C(=C(\[O-])c2cc(C)n(-c3ccccc3F)c2C)[n+]2ccc(N(C)C)cc2)c1	-24.4%	-16.2%	25.1µM*	-18.0%	35.5µM*	39.8µM*
COc1cc(NC(=O)CSc2ccc(-c3sc(-c4ccccc4)nc3C)nn2)cc(OC)c1	.	.	-1.1%	41.6%	7.5%[59 µM]	-2.9%
Cc1cc(C)c(C)c(S(=O)(=O)N2CCC(C(=O)OCC(=O)N3c4ccccc4NC(=O)C3(C)C)CC2)c1C	-2.6%	-3.9%	?	-10.4%	13.9%[12.7 µM]	50.1µM*
N#C/C(=C\C=C\c1ccccc1)C(=O)NCc1cccnc1	23.8µM*	4.5%	?	-17.1%	-6.6%	-12.8%
Cc1cc(OCC(=O)N(Cc2ccc(N(C)C)cc2)C2CCS(=O)(=O)C2)cc(C)c1Cl (centres undefined)	.	.	39.8µM*	-25.2%	?	10µM*
Cc1sc2nc(CSCC(=O)Nc3ccccc3C#N)[nH]c(=O)c2c1C	?	79.4µM*	-17.4%	-5.7%	?	6.7%
O=C(NNC(=S)Nc1ccccc1)c1cc(-c2cccnc2)nc2ccccc12	-13.8%	0.8%	-23.4%	-6.0%	15.8µM*	-19.9%
Brc1ccc(CN2CCN(c3ccccc3)CC2)o1	6.8%	-24.7%	3.16µM*	?	?	56.2µM*
